SMILES strings stand for the structures. Compounds without any hit were thinned out: in the full panel of roughly 79,000, 15% have a hit. A number with no mark means an inactive call. The source made the active and inactive calls. Cut-off read from the data, not from the text of the source: active = growth inhibition above about 70%; inactive = the rest.

The results in this text go back to PubChem BioAssay (NCI).

The nature of one experiment: NCI Yeast Anticancer Drug Screen. Data for the bub3 strain (AID 167). The conditions noted are these: S. cerevisiae bub3 mutant strain, at 5.0 µM (retest, dose inferred, filed as 0.5), stronger effect = higher value. The gist of the method:
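Yeast carrying a defined mutation is treated with each compound, and growth is compared with that of vehicle-exposed cells to give inhibition.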
Regarding `COc1ccc(C(=O)[O][Sn]([c]2ccccc2)([c]2ccccc2)[c]2ccccc2)c(OC)c1OC`, the growth inhibition was 100% (active).

With `CCC(CC)C1(C(=O)OCCN(CC)CC)CCCCC1`, the growth inhibition is -1%.

With `O=C1OC(=O)C2C1C1C(c3ccccc3)=C(c3ccccc3)C2(O)C2C(=O)OC(=O)C12` (stereo not given), the growth inhibition was 4%.

With `C/C(=C/CC1CCC2C3=CCC4CC(O)CCC4(C)C3CCC12C)C(C)C(C)C` (stereo not given), the growth inhibition was -2%.

`CCC1(CC(=O)O)OCCc2c1[nH]c1c(C)c(Cl)ccc21` (stereo not given): the growth inhibition was -4%.

Take `CN(C)CCCSc1c2ccccc2nc2cccc([N+](=O)[O-])c12`: the growth inhibition is 14%.

As to `CC1OC(OP(=O)(OCc2ccccc2)OCc2ccccc2)C(OC(=O)c2ccccc2)C(OC(=O)c2ccccc2)C1I` (stereo not given), the growth inhibition is 30%.

`C#CC(CC(C)CC(C)(C)C)NC` (stereo not given): the growth inhibition is 2%.

In the case of `N#CCCN(CCC#N)Cc1cc(-c2ccccc2)ccc1O`, the growth inhibition is 1%.

On to `Cc1ccc(NC(=O)CCCC(=O)C(C#N)c2ccccc2C)cc1C` (stereo not given), for which the growth inhibition was -1%.

Turning to `C[C@H]1CC[C@@H]2[C@@H](C)[C@H]3[C@H](C[C@H]4[C@@H]5CC=C6C[C@@H](O)CC[C@]6(C)[C@H]5CC[C@]34C)N2C1`, the growth inhibition is 48%.

On to `Cc1nc(-c2ccc(N=Cc3ccc(N(CCOS(C)(=O)=O)CCOS(C)(=O)=O)cc3)cc2)cs1`, for which the growth inhibition is -3%.

As for `COc1ccc2nc3cccc([N+](=O)[O-])c3c(NCCO)c2c1`, the growth inhibition was 24%.

Take `Oc1ccc(C2CCCCC2)cc1`: the growth inhibition was -4%.

Consider `CCCCCc1cc(Cl)cc(Cl)c1O`, for which the growth inhibition was -22%.

Take `C=C1C(=O)OC2/C=C(\C(=O)O)CC/C=C(\C)CC(OC(=O)/C=C(\C)CC)C12` (stereo not given): the growth inhibition is -7%.

Take `O/N=C(/Cc1nc2cc(Cl)c(Cl)cc2nc1C/C(=N/O)c1ccncc1)c1ccncc1`: the growth inhibition was 5%.

As to `Cc1cc(NC(=S)SCc2ccc3c(c2)OCO3)ccc1Br`, the growth inhibition was 49%.

On to `CN1C(=O)OC(C)(c2ccccc2)C1=O` (stereo not given), for which the growth inhibition was 2%.

`O=C1c2ccccc2C(=O)c2c1cccc2[N+](=O)[O-]`: the growth inhibition was 82% (active).

For the molecule `O=[N+]([O-])c1ccccc1Oc1ccc([N+](=O)[O-])c(C(F)(F)F)c1`, the growth inhibition was 2%.

For the molecule `Cc1ccc(O)c(N=Nc2ccc(Cl)cc2)c1`, the growth inhibition was 1%.

For the molecule `CC(C)Cc1cc2c(cc1O)CCC1C2CC[C@@]2(C)C1CC[C@@H]2O` (stereo not given in full), the growth inhibition was -34%.

Take `CCOC(=O)CC1(C)C(=O)CCCC1=O`: the growth inhibition is -5%.

With `OC(c1cc(-c2ccc(Cl)cc2Cl)nc2ccccc12)C1CCCCN1` (stereo not given), the growth inhibition was 0%.

Take `COc1ccc(N=Cc2cc(Br)cc(Br)c2O)cc1.COc1ccc(N=Cc2cc(Br)cc(Br)c2O)cc1.[Co]`: the growth inhibition is 86% (active).

With `Cc1ccc[n+](CC(=O)C2CCC3C4CC=C5CC(O)CCC5(C)C4CCC23C)c1` (stereo not given), the growth inhibition is 3%.

As to `CN(C)CC(C)(C)C(/C=C/c1ccccc1)=N\Nc1ccccc1`, the growth inhibition is 1%.

For the molecule `COC1(OC)C2(Cl)C(Cl)=C(Cl)C1(Cl)C1C2C2CC1(C(=O)O)c1ccccc12` (stereo not given), the growth inhibition is 26%.

Consider `NC(N)=N/N=C(\c1ccc(F)cc1)c1ccc(C(F)(F)F)cc1`, for which the growth inhibition is -1%.

On to `O=C1CC(c2ccccc2Cl)C(c2ccccc2Cl)C1` (stereo not given), for which the growth inhibition is 0%.

`O=C(Cl)c1ccc(N=Nc2ccccc2)cc1`: the growth inhibition is 1%.

Take `O=[N+]([O-])c1ccccc1N=Nc1c(O)[nH]c2ccc(S(=O)(=O)O)cc12`: the growth inhibition was 87% (active).

For the molecule `Cc1ccccc1N=NC(C(=O)c1ccccc1)C(=O)c1ccccc1`, the growth inhibition is 5%.

For the molecule `CCCCC(CC)(COC(C)=O)COC(C)=O`, the growth inhibition is 4%.

Take `NCCOB(c1ccccc1)c1ccccc1`: the growth inhibition is 1%.

In the case of `O=C(Nc1ccccc1C(=O)O)c1ccccc1`, the growth inhibition was -14%.

As for `O=[N+]([O-])c1ccc(Sc2c3ccccc3nc3ccccc23)nc1`, the growth inhibition was 49%.

Take `Cc1oc2c(c1C(=O)c1ccccc1)C(=O)c1ccccc1C2=O`: the growth inhibition was 39%.

Turning to `OC1(c2ccccc2)CCN(c2c3ccccc3nc3ccccc23)CC1`, the growth inhibition is 0%.

The same experiment, now with this note: S. cerevisiae bub3 mutant strain, at 50.0 µM (retest, dose inferred, filed as 5.0), stronger effect = higher value.
For the molecule `COc1ccc(C(=O)[O][Sn]([c]2ccccc2)([c]2ccccc2)[c]2ccccc2)c(OC)c1OC`, the growth inhibition is 100% (active).

For the molecule `CCC(CC)C1(C(=O)OCCN(CC)CC)CCCCC1`, the growth inhibition was 48%.

`O=C1OC(=O)C2C1C1C(c3ccccc3)=C(c3ccccc3)C2(O)C2C(=O)OC(=O)C12` (stereo not given): the growth inhibition is 4%.

With `C/C(=C/CC1CCC2C3=CCC4CC(O)CCC4(C)C3CCC12C)C(C)C(C)C` (stereo not given), the growth inhibition is 97% (active).

As for `CCC1(CC(=O)O)OCCc2c1[nH]c1c(C)c(Cl)ccc21` (stereo not given), the growth inhibition is 96% (active).

Turning to `CN(C)CCCSc1c2ccccc2nc2cccc([N+](=O)[O-])c12`, the growth inhibition was 8%.

Take `CC1OC(OP(=O)(OCc2ccccc2)OCc2ccccc2)C(OC(=O)c2ccccc2)C(OC(=O)c2ccccc2)C1I` (stereo not given): the growth inhibition was 77% (active).

In the case of `C#CC(CC(C)CC(C)(C)C)NC` (stereo not given), the growth inhibition is 86% (active).

Regarding `N#CCCN(CCC#N)Cc1cc(-c2ccccc2)ccc1O`, the growth inhibition is 44%.

Turning to `Cc1ccc(NC(=O)CCCC(=O)C(C#N)c2ccccc2C)cc1C` (stereo not given), the growth inhibition is 2%.

For the molecule `C[C@H]1CC[C@@H]2[C@@H](C)[C@H]3[C@H](C[C@H]4[C@@H]5CC=C6C[C@@H](O)CC[C@]6(C)[C@H]5CC[C@]34C)N2C1`, the growth inhibition was 99% (active).

On to `Cc1nc(-c2ccc(N=Cc3ccc(N(CCOS(C)(=O)=O)CCOS(C)(=O)=O)cc3)cc2)cs1`, for which the growth inhibition was -10%.

For `COc1ccc2nc3cccc([N+](=O)[O-])c3c(NCCO)c2c1`, the growth inhibition is 86% (active).

On to `Oc1ccc(C2CCCCC2)cc1`, for which the growth inhibition is 62%.

Take `CCCCCc1cc(Cl)cc(Cl)c1O`: the growth inhibition is -22%.

As for `C=C1C(=O)OC2/C=C(\C(=O)O)CC/C=C(\C)CC(OC(=O)/C=C(\C)CC)C12` (stereo not given), the growth inhibition was 84% (active).

With `O/N=C(/Cc1nc2cc(Cl)c(Cl)cc2nc1C/C(=N/O)c1ccncc1)c1ccncc1`, the growth inhibition is 77% (active).

For `Cc1cc(NC(=S)SCc2ccc3c(c2)OCO3)ccc1Br`, the growth inhibition was 98% (active).

`CN1C(=O)OC(C)(c2ccccc2)C1=O` (stereo not given): the growth inhibition was -7%.

On to `O=C1c2ccccc2C(=O)c2c1cccc2[N+](=O)[O-]`, for which the growth inhibition is 88% (active).

Consider `O=[N+]([O-])c1ccccc1Oc1ccc([N+](=O)[O-])c(C(F)(F)F)c1`, for which the growth inhibition is 92% (active).

Regarding `Cc1ccc(O)c(N=Nc2ccc(Cl)cc2)c1`, the growth inhibition was -8%.

Regarding `CC(C)Cc1cc2c(cc1O)CCC1C2CC[C@@]2(C)C1CC[C@@H]2O` (stereo not given in full), the growth inhibition was 97% (active).

Consider `CCOC(=O)CC1(C)C(=O)CCCC1=O`, for which the growth inhibition is -2%.

Consider `OC(c1cc(-c2ccc(Cl)cc2Cl)nc2ccccc12)C1CCCCN1` (stereo not given), for which the growth inhibition was 99% (active).

Consider `COc1ccc(N=Cc2cc(Br)cc(Br)c2O)cc1.COc1ccc(N=Cc2cc(Br)cc(Br)c2O)cc1.[Co]`, for which the growth inhibition is 59%.

`Cc1ccc[n+](CC(=O)C2CCC3C4CC=C5CC(O)CCC5(C)C4CCC23C)c1` (stereo not given): the growth inhibition was 27%.

As for `CN(C)CC(C)(C)C(/C=C/c1ccccc1)=N\Nc1ccccc1`, the growth inhibition is 91% (active).

As for `COC1(OC)C2(Cl)C(Cl)=C(Cl)C1(Cl)C1C2C2CC1(C(=O)O)c1ccccc12` (stereo not given), the growth inhibition was 26%.

For `NC(N)=N/N=C(\c1ccc(F)cc1)c1ccc(C(F)(F)F)cc1`, the growth inhibition is 99% (active).

Take `O=C1CC(c2ccccc2Cl)C(c2ccccc2Cl)C1` (stereo not given): the growth inhibition is 97% (active).

As to `O=C(Cl)c1ccc(N=Nc2ccccc2)cc1`, the growth inhibition was 21%.

As to `O=[N+]([O-])c1ccccc1N=Nc1c(O)[nH]c2ccc(S(=O)(=O)O)cc12`, the growth inhibition is 97% (active).

With `Cc1ccccc1N=NC(C(=O)c1ccccc1)C(=O)c1ccccc1`, the growth inhibition was 97% (active).

As for `CCCCC(CC)(COC(C)=O)COC(C)=O`, the growth inhibition was 4%.

On to `NCCOB(c1ccccc1)c1ccccc1`, for which the growth inhibition is 99% (active).

Consider `O=C(Nc1ccccc1C(=O)O)c1ccccc1`, for which the growth inhibition was 30%.

With `O=[N+]([O-])c1ccc(Sc2c3ccccc3nc3ccccc23)nc1`, the growth inhibition was 99% (active).

For `Cc1oc2c(c1C(=O)c1ccccc1)C(=O)c1ccccc1C2=O`, the growth inhibition was 99% (active).

For `OC1(c2ccccc2)CCN(c2c3ccccc3nc3ccccc23)CC1`, the growth inhibition is 58%.
